Among the data in PubChem BioAssay (NCI) are growth inhibition values, retold here.

About 79,000 compounds went through this panel and 15% of them were active in at least one assay; those are over-represented in the sample as a whole. Unmarked numbers belong to inactive results. The source made the active and inactive calls. No stated cut-off is given here; in the data, active means growth inhibition above about 70%; inactive means the rest.

A short description of test [1]: NCI Yeast Anticancer Drug Screen. Data for the rad50 strain (AID 155).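 Further: 0% = growth of vehicle-only cultures of the same strain.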 As to conditions: S. cerevisiae rad50 strain growth inhibition, active compounds read high. An outline of the steps:
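A DNA repair-deficient yeast mutant serves as the test organism; compound-induced growth inhibition is calculated against vehicle-treated cells.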

Test [2] is described as follows: NCI Yeast Anticancer Drug Screen. Data for the mec2-1 strain (AID 157). Particulars: S. cerevisiae mec2-1 strain, active compounds read high. An outline of the steps:
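Compounds were applied to mec2-1 yeast cells. Their growth was then compared with that of vehicle-treated cultures to give growth inhibition.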

A short description of test [3]: NCI Yeast Anticancer Drug Screen. Data for the sgs1 mgt1 strain (AID 161).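 Further: 0% = growth of cultures given vehicle only.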 As to conditions: S. cerevisiae sgs1 mgt1 strain, active compounds read high. In short, it runs like this:
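Compounds are added to genetically altered yeast, and growth is compared with cultures given vehicle alone to give percent inhibition.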

A short description of test [4]: NCI Yeast Anticancer Drug Screen. Data for the cln2 rad14 strain (AID 165).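 Further: 0% = growth equal to vehicle treated cultures.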 As to conditions: S. cerevisiae cln2 rad14 strain, active compounds read high. In short, it runs like this: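 Strain: cln2 rad14 yeast, altered in cell cycle control and DNA damage repair. Read-out: growth inhibition vs vehicle.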
Test [5] can be described thus: NCI Yeast Anticancer Drug Screen. Data for the bub3 strain (AID 167). Particulars: S. cerevisiae bub3 mutant strain, active compounds read high. An outline of the steps:
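Inhibition values come from growth of compound-treated mutant yeast normalised to vehicle-treated controls.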

The nature of test [6]: NCI Yeast Anticancer Drug Screen. Data for the mlh1 rad18 strain (AID 175). As to conditions: S. cerevisiae mlh1 rad18 strain growth inhibition, active compounds read high. In short, it runs like this:
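A repair-deficient yeast strain is exposed to test compound, and growth is scored relative to vehicle-treated controls.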

The mark [7] stands for this setting: at 5.0 µM (retest, dose inferred, filed as 0.5).
Setting [8] is: at 50.0 µM (retest, dose inferred, filed as 5.0).

As to `COC(=O)c1ccccc1NC(=O)C(=O)Cc1nc2c3c(ccc2[nH]c1=O)C(=O)c1ccccc1C3=O`, the growth inhibition in test [1] (setting [7]) is 35%; in test [1] (setting [8]), 98% (active); in test [1] (at 50.0 µM), 85.4% (active); in test [2] (setting [7]), 12%; in test [2] (setting [8]), 99% (active); in test [2] (at 50.0 µM), 25.8%. For the same compound, the growth inhibition in test [3] (setting [7]) was 6%; in test [3] (setting [8]) it was 99% (active); in test [3] (at 50.0 µM) it was 16.2%; in test [4] (setting [7]), 5%; in test [4] (setting [8]), 98% (active); in test [4] (at 50.0 µM), -26.9%. Besides, the growth inhibition in test [5] (setting [7]) was 6%; in test [5] (setting [8]), 99% (active); in test [5] (at 50.0 µM), 16.3%; in test [6] (setting [7]), 16%; in test [6] (setting [8]), 66%; in test [6] (at 50.0 µM) it was 66.6%.

Take `CCN(CC)CCOC(=O)C1CCCCC1C(=O)C1CCCCC1` (configuration not stated): the growth inhibition in test [1] (setting [7]) was -3%; in test [1] (setting [8]), 3%; in test [1] (at 50.0 µM), 29.4%; in test [2] (setting [7]) it was -3%; in test [2] (setting [8]), 0%; in test [2] (at 50.0 µM) it was -1.6%. Besides, the growth inhibition is -7% in test [3] (setting [7]); 5% in test [3] (setting [8]); 21.4% in test [3] (at 50.0 µM); -2% in test [4] (setting [7]); 8% in test [4] (setting [8]); 34.5% in test [4] (at 50.0 µM). Also, the growth inhibition in test [5] (setting [7]) was -3%; in test [5] (setting [8]) it was 14%; in test [5] (at 50.0 µM), 0.85%; in test [6] (setting [7]), 1%; in test [6] (setting [8]), 1%; in test [6] (at 50.0 µM), 11.7%.

Take `O=C(Nc1ccc(Cl)c(Cl)c1Cl)Oc1c(Cl)c(Cl)c(Cl)c(Cl)c1Cl`: the growth inhibition in test [1] (setting [7]) was 25%; in test [1] (setting [8]), 97% (active); in test [1] (at 50.0 µM), 99.5% (active); in test [2] (setting [7]), 36%; in test [2] (setting [8]) it was 100% (active); in test [2] (at 50.0 µM) it was 99.6% (active). The growth inhibition in test [3] (setting [7]) is 43%; in test [3] (setting [8]), 99% (active); in test [3] (at 50.0 µM), 99.6% (active); in test [4] (setting [7]), 13%; in test [4] (setting [8]), 99% (active); in test [4] (at 50.0 µM) it was 99.2% (active). Further, the growth inhibition is 10% in test [5] (setting [7]); 99% (active) in test [5] (setting [8]); 98.5% (active) in test [5] (at 50.0 µM); 20% in test [6] (setting [7]); 99% (active) in test [6] (setting [8]); 99.5% (active) in test [6] (at 50.0 µM).

On to `O=C1C=CC(=Nc2cccc3c2-c2ccccc2C3)O1`, for which the growth inhibition in test [1] (setting [7]) was 98% (active); in test [1] (setting [8]), 99% (active); in test [1] (at 50.0 µM), 99.6% (active); in test [2] (setting [7]) it was 99% (active); in test [2] (setting [8]), 99% (active); in test [2] (at 50.0 µM), 99.6% (active). Moreover, the growth inhibition was 99% (active) in test [3] (setting [7]); 99% (active) in test [3] (setting [8]); 99.7% (active) in test [3] (at 50.0 µM); 88% (active) in test [4] (setting [7]); 99% (active) in test [4] (setting [8]); 99.4% (active) in test [4] (at 50.0 µM). For the same compound, the growth inhibition in test [5] (setting [7]) was 99% (active); in test [5] (setting [8]), 99% (active); in test [5] (at 50.0 µM), 99.7% (active); in test [6] (setting [7]), 99% (active); in test [6] (setting [8]) it was 99% (active); in test [6] (at 50.0 µM), 85.6% (active).

For `O=C(Nc1ccc(C2=NCCN2)cc1)c1cc(C(=O)Nc2ccc(C3=NCCN3)cc2)cc(C(=O)Nc2ccc(C3=NCCN3)cc2)c1`, the growth inhibition in test [1] (setting [7]) is 37%; in test [1] (setting [8]) it was 96% (active); in test [1] (at 50.0 µM), 99% (active); in test [2] (setting [7]) it was 5%; in test [2] (setting [8]) it was 94% (active); in test [2] (at 50.0 µM), 99% (active). Also, the growth inhibition in test [3] (setting [7]) is 16%; in test [3] (setting [8]), 95% (active); in test [3] (at 50.0 µM), 98.8% (active); in test [4] (setting [7]), 13%; in test [4] (setting [8]), 62%; in test [4] (at 50.0 µM), 90.1% (active). Also, the growth inhibition is 23% in test [5] (setting [7]); 99% (active) in test [5] (setting [8]); 98.8% (active) in test [5] (at 50.0 µM); 25% in test [6] (setting [7]); 98% (active) in test [6] (setting [8]); 99% (active) in test [6] (at 50.0 µM).

In the case of `O=C(NC(OCc1ccccc1)(C(F)(F)F)C(F)(F)F)OCc1ccccc1`, the growth inhibition in test [1] (setting [7]) is -14%; in test [1] (setting [8]) it was 98% (active); in test [1] (at 50.0 µM), 96% (active); in test [2] (setting [7]) it was -5%; in test [2] (setting [8]), 92% (active); in test [2] (at 50.0 µM), 91% (active). In addition, the growth inhibition in test [3] (setting [7]) was -9%; in test [3] (setting [8]) it was 98% (active); in test [3] (at 50.0 µM), 93.7% (active); in test [4] (setting [7]), 11%; in test [4] (setting [8]) it was 96% (active); in test [4] (at 50.0 µM) it was 94.8% (active). In addition, the growth inhibition in test [5] (setting [7]) was 13%; in test [5] (setting [8]), 95% (active); in test [5] (at 50.0 µM), 94.5% (active); in test [6] (setting [7]) it was 2%; in test [6] (setting [8]) it was 98% (active); in test [6] (at 50.0 µM), 96.5% (active).

On to `[O-]c1c(-c2cccc3ccccc23)sc(-c2cccc3ccccc23)[n+]1-c1ccccc1`, for which the growth inhibition in test [1] (setting [7]) was 5%; in test [1] (setting [8]), 92% (active); in test [1] (at 50.0 µM) it was 70.7% (active); in test [2] (setting [7]), 10%; in test [2] (setting [8]) it was 95% (active); in test [2] (at 50.0 µM), 55.2%. Further, the growth inhibition was 8% in test [3] (setting [7]); 92% (active) in test [3] (setting [8]); 50.1% in test [3] (at 50.0 µM); -2% in test [4] (setting [7]); 93% (active) in test [4] (setting [8]); 52.6% in test [4] (at 50.0 µM). Further, the growth inhibition was -2% in test [5] (setting [7]); 93% (active) in test [5] (setting [8]); 46.1% in test [5] (at 50.0 µM); 5% in test [6] (setting [7]); 92% (active) in test [6] (setting [8]); 78.7% (active) in test [6] (at 50.0 µM).

Take `CC1CN(CCCN2c3ccccc3Sc3ccc(Cl)cc32)C(C)(C)C1` (configuration not stated): the growth inhibition in test [1] (setting [7]) was 1%; in test [1] (setting [8]) it was 99% (active); in test [1] (at 50.0 µM), 99.7% (active); in test [2] (setting [7]), 5%; in test [2] (setting [8]), 100% (active); in test [2] (at 50.0 µM), 99.8% (active). Besides, the growth inhibition in test [3] (setting [7]) is 17%; in test [3] (setting [8]), 100% (active); in test [3] (at 50.0 µM), 99.8% (active); in test [4] (setting [7]), 10%; in test [4] (setting [8]), 99% (active); in test [4] (at 50.0 µM), 99.3% (active). Moreover, the growth inhibition in test [5] (setting [7]) was 21%; in test [5] (setting [8]), 100% (active); in test [5] (at 50.0 µM) it was 99.3% (active); in test [6] (setting [7]) it was 9%; in test [6] (setting [8]), 99% (active); in test [6] (at 50.0 µM), 99.8% (active).

For the compound `O=Cc1nc2c3cccnc3ccc2n1Cc1ccccc1`, the growth inhibition in test [1] (setting [7]) is -4%; in test [1] (setting [8]), 24%; in test [1] (at 50.0 µM), 0.05%; in test [2] (setting [7]) it was -17%; in test [2] (setting [8]) it was 8%; in test [2] (at 50.0 µM) it was -18.8%. The growth inhibition in test [3] (setting [7]) was -17%; in test [3] (setting [8]) it was 15%; in test [3] (at 50.0 µM), 35.4%; in test [4] (setting [7]), -2%; in test [4] (setting [8]), 5%; in test [4] (at 50.0 µM), 26.7%. Besides, the growth inhibition in test [5] (setting [7]) is 0%; in test [5] (setting [8]), 11%; in test [5] (at 50.0 µM), 57.4%; in test [6] (setting [7]), 8%; in test [6] (setting [8]) it was 34%; in test [6] (at 50.0 µM), 40.9%.
